Test results published in PubChem BioAssay AID624298 (National Center for Advancing Translational Sciences (NCATS), 2012).
Inconclusive results are not listed. Activity calls are given as the source filed them. The call rests on the fitted dose curve; in most records, active means well fitted activation curve with a large enough effect; inconclusive means small, poorly fitted or top-dose-only effect; inactive means no such curve, though single readings can be large or run the other way.
Potency means the concentration at half of the fitted maximal effect.

Test: Activators of T cell receptors: Hit Validation; on activation: 0% is about no effect
Conditions: primary human leukocytes, cytokine release by HTRF, 48 h, TCR-stimulated with anti-CD3 beads; series mostly up to 46.1 µM; activation: at the top concentration
From the text: Normally activation of naive T cells requires two signals. 1. A signal through the T cell receptor (TCR) which provides antigen specificity to the response. 2. Signals through co-stimulatory molecules, which are necessary for proliferation, survival and cytokine production. In the absence of co-stimulatory signals T cells are not effectively activated, and may even be rendered anergic or unresponsive to subsequent signaling. This lack of costimulation has been shown in multiple model systems to be a major factor in the limited strength and effectiveness of anti-tumor T cell responses. The goal of this project is to identify small molecule compounds that will stimulate T cell activation in the presence of TCR signaling but in the absence of co-stimulatory signals, thereby allowing activation of naive T cells in the absence of co-stimulation. Identification of such compounds would have clear experimental and clinical applications in instances where desirable antigen-specific immune responses are not generated due to a lack of co-stimulation, for example in the generation of anti-tumor responses.
In collaboration between the National Cancer Institute and NIH Chemical Genomics Center, a high-throughput amenable screen was developed to discover small molecules that co-stimulate and activate human T cell receptors. The screen will be carried out using a novel homogeneous time resolved fluorescence energy transfer (HTRF) assay to measure production of the cytokine IL-2 by activated T cells and will be tested against the NIH Molecular Libraries Small Molecule Repository (MLSMR). This is the same assay tested against the hits identified in the primary screen.
NIH Chemical Genomics Center [NCGC]
NIH Molecular Libraries Probe Centers Network [MLPCN]
Assay Submitter (PI): Richard Hodes, National Cancer Institute, NIH
Primary human leukocytes are incubated with a-CD3 beads and compounds for 48 hr. The amount of secreted IL-2 is then assayed with a HTRF IL-2 kit. The presence of IL-2 cytokine captures the detection reagents and brings the a-IL-2-K and a-IL-2-d2 into close proximity. Upon excitation with 320nm light, the europium cryptate is capable of transferring energy to acceptor molecules within close proximity, resulting in acceptor molecule emission at 665nm.
In the case of Cc1cccc(NC(=O)c2sc3nc(N)c(C#N)cc3c2N)c1, the “activation” value was 2.08% (inactive).
For CC(NC(=S)NCCN1CCOCC1)C12CC3CC(CC(C3)C1)C2 (stereo not given), the “activation” value was -1.44% (inactive).
For CCCn1c(-c2ccccc2)nc2c(=O)n(C)c(=O)[nH]c21, the “activation” value was 8.8% (inactive).
In the case of CC(=O)Nc1ccc(NC(=O)C(C)OC(=O)c2c(NC(C)=O)sc(C)c2C)cc1 (stereo not given), the “activation” value was 5.47% (inactive).
With O=C(NCCCNCc1ccccc1)/C(=N\O)c1ccccc1 the “activation” value was 6.08% (inactive).
In the case of Cc1cc(=O)[nH]c(N/N=C/c2cccs2)n1, the “activation” value was 12.7% (inactive).
For O=C(COc1ncnc2c(Cl)cc(Cl)cc12)Nc1cc([N+](=O)[O-])ccc1Cl, the “activation” value was 4.07% (inactive).
In the case of COc1ccc(CNC(=O)C[C@H]2C[C@H](C(=O)N3CCCCC3)[C@@]3(C)c4[nH]c5cc(-c6ccco6)ccc5c4CCN3C2=O)cc1OC, the “activation” value was 8.64% (inactive).
With Cc1cc(NC(=O)CN2C(=O)NC(CC(C)C)C2=O)ccc1Br (stereo not given) the “activation” value was 0.93% (inactive).
With Cc1ccc(C(=O)OCC(=O)NCc2ccco2)cc1C the “activation” value was 5.96% (inactive).
For N#Cc1ccc(CN2CCN(C(=O)c3ccc(S(=O)(=O)NCc4ccco4)cc3)CC2)cc1, the “activation” value was 9.02% (inactive).
For CCCCN1CCC(COC(=O)c2cc(Cl)c(N)c3c2OCCO3)CC1, the “activation” value was 5.26% (inactive).
In the case of OC1CCCC1, the “activation” value was 10.2% (inactive).
With COc1ccc(N(C)S(=O)(=O)c2cccc(C(=O)N3CCN(Cc4ccc5c(c4)OCO5)CC3)c2)cc1 the “activation” value was 4.52% (inactive).
With COc1cc(N=c2ssnc2Cl)c(OC)cc1Cl the “activation” value was 9.47% (inactive).
For COc1cc(OC)cc(C(=O)Nc2ccc(S(=O)(=O)N3CCOCC3)cc2)c1, the “activation” value was 17.4% (inactive).
For COc1ccc(NC(=O)COC(=O)CN2C(=O)C3CCCCC3C2=O)cc1OC (stereo not given), the “activation” value was 0.394% (inactive).
With CN(C)CCCN1c2ccccc2Sc2ccc(Cl)cc21 the “activation” value was 8.87% (inactive).
In the case of CCCCCCC[C@@H](C/C=C/CCC(=O)N(C)C/C(=C/Cl)C/C(=C\C(=O)N1CC(OC)=CC1=O)OC)OC, the Potency was 996 nM (active).
In the case of COc1cc(C(=O)OCCCN2CCCN(CCCOC(=O)c3cc(OC)c(OC)c(OC)c3)CC2)cc(OC)c1OC, the “activation” value was -2.16% (inactive).
With COc1cc(/C=C/C(=O)OCc2csc(CC(=O)Nc3ccc(C)cc3)n2)ccc1OCC#N the “activation” value was -4.15% (inactive).
With CCOc1cc(/C=N/O)cc(Br)c1OCC(=O)NCc1ccccc1 the “activation” value was 8.09% (inactive).
For COc1cccc(CNC(=O)c2ccc(Cl)c(S(=O)(=O)N3CCOCC3)c2)c1, the “activation” value was -13.2% (inactive).
With O=C(O)c1ccccc1-c1c2cc(I)c(=O)c(I)c-2oc2c(I)c(O)c(I)cc12 the Potency was 996 nM (active).
For Nn1c(SCc2ccccc2F)nnc1-c1ccccn1, the “activation” value was 6.47% (inactive).
With COc1ccc(S(=O)(=O)N2CCN(C(=O)CCc3c[nH]c4ccccc34)CC2)cc1 the “activation” value was 5.36% (inactive).
For CC(C)c1nnc(SCC(=O)N2CCOCC2)n1C, the “activation” value was 0.107% (inactive).
For COc1ccc(NC(=O)C2CC(=O)N(Cc3ccco3)C2)cc1Cl (stereo not given), the “activation” value was 0.922% (inactive).
For Cc1noc(C)c1C(=O)OC(C)C(=O)N1CCc2ccccc21 (stereo not given), the “activation” value was 4.82% (inactive).
With COc1ccc(NC(=O)C(c2ccccn2)N(C(C)=O)c2ccc(C)cc2)cc1 (stereo not given) the “activation” value was -1.67% (inactive).
With Oc1ccc(/C=N\Nc2nncc(-c3ccccc3)n2)cc1 the “activation” value was 10.3% (inactive).
In the case of Cc1ccc(C(=O)NCCc2nnc3ccc(SCC(=O)N4CCCCC4)nn23)cc1, the “activation” value was 7.71% (inactive).
For CC(c1nnc(SCC(=O)c2c(N)n(C3CC3)c(=O)[nH]c2=O)n1-c1ccc(F)cc1)N(C)C (stereo not given), the “activation” value was 1.48% (inactive).
In the case of CCN(CC(=O)Nc1c(F)cccc1F)C(=O)C1CCN(S(=O)(=O)c2ccccc2C(=O)OC)CC1, the “activation” value was -0.863% (inactive).
With CC[n+]1ccc(/C=C/c2ccc(N(C)C)cc2)c2ccccc21 the Potency was 4450 nM (active).
With CN(C)c1ccc(N/C(N)=N/c2nc(C(F)(F)F)cc(C(F)(F)F)n2)cc1 the “activation” value was 4.85% (inactive).
In the case of COc1cc(NC(=O)CN2CCN(S(=O)(=O)/C=C/c3ccccc3)CC2)cc(OC)c1OC, the “activation” value was 3.25% (inactive).
With NC(=O)c1ccccc1 the “activation” value was -2.92% (inactive).
In the case of O=C(O)c1ccc(NC(=O)C(c2ccccc2)c2ccccc2)cc1, the “activation” value was 9.22% (inactive).
In the case of Cc1cc(Cl)ccc1OCC(=O)OCC(=O)Nc1cccnc1Cl, the “activation” value was 4.56% (inactive).
